Laboratory results taken from PubChem BioAssay AID504832 (National Center for Advancing Translational Sciences (NCATS), 2011).
Among all 310,000 compounds or so, about 18,000 (5.8%) were called active. Another 22% or so got no clear call; they are omitted. This is one part of a sample in which actives are shown more often than they occur. Values without a mark were called inactive. Calls follow the shape of the dose curve; as a rule, active = well fitted inhibition curve with a large enough effect; inconclusive = small, poorly fitted or top-dose-only effect, or another doubt; inactive = no such curve, though single readings can be large or run the other way.

Assay: Primary qHTS for delayed death inhibitors of the malarial parasite plastid, 48 hour incubation
Conditions: P. falciparum luciferase growth in erythrocytes; series mostly up to 28.7 µM; activity change, negative = inhibition: at the top concentration
Summary of the method: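 First compound was added to culture medium, then infected red cells at 0.1% parasitemia and 2% hematocrit (final). After incubation at 37 C under 5% CO2, luciferase detection reagent was dispensed and light output recorded.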
% is scaled to controls: 0 for no effect and ±100 for the full control effect; potency is read from the fitted curve at half-maximal effect.

Structure (SMILES)	activity change, negative = inhibition [%]	Potency
COc1cccc(CNS(=O)(=O)c2ccc3c(c2)CC(C)N3C(C)=O)c1 (stereo not given)	19.4	
Clc1ccc(Nc2ncnc3c2nnn3Cc2ccccc2)cc1	-9.13	
COc1cc(CN2CCC(C(N)=O)CC2)ccc1OCc1ccccc1	119	
CCC1=NN2C(=N)/C(=C/c3cc(C)n(-c4ccccc4)c3C)C(=O)N=C2S1	-0.786	
O=C(COc1ccccc1Cl)Nc1ccccc1C(=O)NC1CC1	-4.82	
O=c1c2c(nc3cc(-c4cccc(Cl)c4)[nH]n13)CCCC2	72.5	
COc1cccc(-c2noc(C3CCCN(C(=O)c4ccc(F)cc4)C3)n2)c1 (stereo not given)	30.9	
COC(=O)C1=C(Nc2ccc(C)cc2)C=C(C)C(C(=O)OC)C1c1ccc(F)cc1 (stereo not given)		3.7 µM (active)
COc1ccc(Cc2nc(-c3ccccn3)no2)cc1OC	54.6	
Cc1cc(C)n(CC(O)COc2ccc(C(C)(C)C)cc2)n1 (stereo not given)	-22.6	
CC(CC(=O)N1CCN(c2ccccc2)CC1)c1ccccc1 (stereo not given)	-0.834	
CC(=O)Nc1ccc(CN2CCC(Oc3ccc(C(=O)N4CCCC4)cc3)CC2)cc1	50.1	
Cc1nnc(SCc2ccc(C(=O)c3ccc(Cl)cc3)o2)n1-c1ccccc1		14.7 µM (active)
CC(CNc1ccc([N+](=O)[O-])c2cccnc12)Nc1c([N+](=O)[O-])cc(C(F)(F)F)cc1[N+](=O)[O-] (stereo not given)		10.4 µM (active)
O=C(Nc1ccc(C(F)(F)F)cc1)c1cccc(-n2cnnn2)c1		10.4 µM (active)
C=CCn1c(C)cc(C(=O)CN2C(=O)c3ccccc3C2=O)c1C	3.02	
COc1ccccc1C(=O)NCCC(=O)N(C)Cc1cccnc1	-25.2	
CC1=C(C(=O)OC(C)(C)C)C(c2ccc(Br)cc2)NC(=O)N1CCCC(=O)O (stereo not given)	2.52	
CCCc1c(C(=O)O)cnn1-c1ccc(Cl)cc1	-4.75	
CCOC(=O)N1CCN(C(=O)CSc2nc(=O)n3cccc(C)c3n2)CC1	-0.362	
CC(OC(=O)CCC(=O)c1ccccc1)C(=O)Nc1ccc(F)cc1 (stereo not given)	-0.871	
CN(CC(=O)Nc1ccc(OC(F)(F)F)cc1)C(=O)C1CCC1	-18.1	
O=C(Nc1ccncc1)c1cc(-c2ccccn2)nc2ccc(Br)cc12	11.8	
CCCNC(=O)c1cnc(-c2ccccc2)nc1-c1ccccc1	0.447	
COc1ccc(S(=O)(=O)N2CCC(C(=O)N3CCOCC3)CC2)cc1OC	4.87	
COc1ccc2c(c1)c(C(=O)N/N=C/c1cccs1)c(C)n2C	-6.08	
Cc1cc(C)cc(N(CC(=O)NC2CCCC2)C(=O)CCC(=O)Nc2cc(C)on2)c1	-38.6	
COc1ccc(NC(=O)c2cccc(Cl)c2)c[n+]1[O-]	-14.8	
Cc1cc(CNC(=O)c2cccc([N+](=O)[O-])c2)c2ccccc2n1	36.5	
CC(OC(=O)CCCc1c[nH]c2ccccc12)C(=O)Nc1ccc(S(N)(=O)=O)cc1 (stereo not given)	19	
